Screens: PubChem BioAssay, several laboratories
An excerpt weighted towards active compounds, which were near 6.9% of everything screened.
MPTP block: mitochondrial permeability transition pore inhibitors, primary screen, biochemical, isolated mouse mitochondria, absorbance | Ca2+ swelling absorbance, 30 min | inhibition, % at 10 µM | hit rate 1.4% among 360,000 | AID 602449, 2012;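 active means inhibition of 50% or more, scaled per plate between neutral and stimulator controls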;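 further: 0% = DMSO wells given calcium and 100% = 1 mM EGTA wells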
Beta cell apopt: inhibitors of cytokine-induced beta cell apoptosis, primary screen, luminescence; hit rate 0.8% among 300,000; INS-1E cytokine-induced death, ATP luminescence, 48 h; percent of positive-control rescue, neutral wells zero; protection from apoptosis, % (concentration not given with the values);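 active means Every replicate reaches about 75%, or at least half do and their mean reaches it too, limit read from the data; inconclusive means At least half of replicates reach the limit but their mean does not; inactive means Under half of replicates reach the limit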;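 further: 0% = cytokine-treated negative control wells and 100% = positive control rescue; higher means more ATP so stronger rescue from cytokine killing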
GRIN3A LBD mod: binders of NR3A ligand-binding domain, primary screen, biophysical, differential scanning fluorimetry, uHTS. Tm shift relative to glycine control, % at 25 µM. NR3A LBD differential scanning fluorimetry, Tm shift; 0% = protein alone, 100% = glycine-bound protein. AID 1259313, 2017. Glutamate receptor ionotropic, NMDA 3A (GRIN3A) ligand-binding domain. hit rate 2.5% among 340,000;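 active means melting temperature shift of at least 10% of the positive control shift, at one fixed dose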
Mdm2 MdmX PPI: inhibitors of human Mdm2-MdmX association, primary screen, cell-based, luminescence, split luciferase, SaOS-2, uHTS | Protein Mdm4 (Homo sapiens) + E3 ubiquitin-protein ligase Mdm2 (Homo sapiens), … | SaOS-2 split-luciferase Mdm2/MdmX complementation | inhibition, % at 8 µM | hit rate 3% among 330,000 | AID 485346, 2010;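 active means inhibition of at least 50% at 8 µM in the primary screen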
Target sequence (O15151 whole entry, looked up): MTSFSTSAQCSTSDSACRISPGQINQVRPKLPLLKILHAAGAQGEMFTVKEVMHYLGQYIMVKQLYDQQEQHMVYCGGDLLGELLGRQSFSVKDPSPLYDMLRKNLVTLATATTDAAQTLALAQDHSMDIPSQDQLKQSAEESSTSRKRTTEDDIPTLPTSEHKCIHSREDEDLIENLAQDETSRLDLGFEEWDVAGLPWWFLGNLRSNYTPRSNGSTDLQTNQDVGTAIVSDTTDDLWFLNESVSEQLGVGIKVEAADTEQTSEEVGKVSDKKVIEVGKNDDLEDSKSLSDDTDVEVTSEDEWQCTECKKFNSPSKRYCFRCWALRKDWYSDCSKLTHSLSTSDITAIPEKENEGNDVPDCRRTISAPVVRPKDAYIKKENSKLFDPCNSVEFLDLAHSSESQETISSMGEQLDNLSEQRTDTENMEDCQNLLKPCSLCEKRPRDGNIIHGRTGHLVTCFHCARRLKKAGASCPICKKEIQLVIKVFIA
Target sequence (Q00987 whole entry, looked up): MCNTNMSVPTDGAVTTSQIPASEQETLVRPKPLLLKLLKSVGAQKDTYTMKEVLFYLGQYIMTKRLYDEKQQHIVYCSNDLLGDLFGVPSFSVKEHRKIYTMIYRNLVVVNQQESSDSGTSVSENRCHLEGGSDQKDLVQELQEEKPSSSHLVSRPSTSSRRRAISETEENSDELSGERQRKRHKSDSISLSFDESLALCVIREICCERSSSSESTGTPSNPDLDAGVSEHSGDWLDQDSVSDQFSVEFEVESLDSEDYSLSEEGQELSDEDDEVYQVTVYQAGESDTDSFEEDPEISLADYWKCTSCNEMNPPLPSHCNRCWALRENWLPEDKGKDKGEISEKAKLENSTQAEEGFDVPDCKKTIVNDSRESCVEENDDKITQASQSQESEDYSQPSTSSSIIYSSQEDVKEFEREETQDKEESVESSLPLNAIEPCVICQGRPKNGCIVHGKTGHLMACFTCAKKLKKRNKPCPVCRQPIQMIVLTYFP
CSC inhib: cancer stem cell viability inhibitors, primary screen, luminescence; cancer stem cell-like cells viability; AID 2717, 2010; inhibition, % at 7.5 µM; hit rate 1.1% among 300,000; in the data active means inhibition above about 75%; inconclusive means no clear call, values can overlap the other calls; tested in HMLE shEcad cells
SKKanGAS inh: S. pyogenes SKKanGAS growth inhibitors in kanamycin, primary screen, streptokinase expression inhibitor project, SKKanGAS strain, BacTiter-Glo luminescence | 6 h | inhibition, % at 7.5 µM | hit rate 1.3% among 300,000 | AID 1662, 2009;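 active means mean replicate score, as percent of positive control median, at least 50; inconclusive means mean below 50 but one replicate at or above 50; inactive means mean and every replicate below 50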;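 further: strain carries kanamycin resistance gene driven by streptokinase promoter and grows in 40 µg/ml kanamycin; loss of luminescence reflects streptokinase promoter inhibition or plain growth inhibition; 0% = median of DMSO wells and 100% = positive control at its reference dose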
* hit, by the source's call; ? = inconclusive; nt = no result shown.

SMILES | MPTP block | Beta cell apopt | GRIN3A LBD mod | Mdm2 MdmX PPI | CSC inhib | SKKanGAS inh
COc1ccc(/C=C\C(=O)NCC(=O)N/N=C/c2ccc(O)cc2O)cc1 | 0 | 7 | -2 | 13 | 47 | 12
O=C(O)CN1C(=O)/C(=C\C(Br)=C\c2ccccc2)SC1=S | 3 | 6 | 13* | 14 | 27 | -4
CCCCC(=O)Nc1ccc(C)c(S(=O)(=O)N2CCCCCC2)c1 | 1 | -2 | 2 | 14 | nt | nt
COc1cccc(/C=N/NC(=O)c2nnn(-c3nonc3N)c2-c2cccs2)c1 | -1 | -4 | -4 | -15 | 15 | 5
Oc1cccc(-c2nc3ccc4ccccc4c3c3c2CCC3)c1 | -2 | 5 | 12* | -93 | -5 | 63*
CC(C)(C)OC(=O)N1CCC[C@H]1c1nnc(SCC(=O)Nc2ccc(Br)cc2)o1 | 1 | -3 | 29* | 11 | -16 | 1
Cc1ccc(Nc2nc3ccccc3o2)cc1F | 2 | 1 | 12* | -134 | -1 | -5
COCC(C)n1c(C)cc(C(=O)COC(=O)CCc2nc3ccccc3c(=O)[nH]2)c1C (stereo not drawn) | -1 | -3 | 0 | -23 | -9 | -1
CCCCn1c(N)c(N(CC(C)C)C(=O)CC2CCCC2)c(=O)[nH]c1=O | 1 | 3 | -1 | 8 | nt | 4
COc1cccc(-c2sc3ccc(OC)cc3c2C#CC(C)(C)O)c1 | 2 | -6 | -11 | -17 | 118* | nt
CCc1ccc(CNC(=O)C2CCCN(c3nnc(C)c4c(C)n(-c5ccccc5)nc34)C2)cc1 (stereo not drawn) | -4 | 34 | -1 | 44 | 5 | 14
O=C(NC(=S)Nc1ccc(Cl)cn1)C(c1ccccc1)c1ccccc1 | 4 | 1 | 10 | 40 | 67 | 77*
CC(=O)Nc1ccc(-c2csc(NC(=O)Cc3ccccc3F)n2)cc1 | -1 | -4 | -4 | -9 | 90* | 3
COc1ccccc1NC(=S)N(Cc1ccccc1)Cc1ccccn1 | 0 | -4 | 13* | -18 | 7 | -4
CCn1c2ccccc2c2cc(/C=N/NC(=O)c3ccncc3)ccc21 | -1 | -5 | -1 | 34 | -10 | -6
COc1ccc(CNC(=S)NC2CCCC2)cc1 | -2 | -1 | -3 | 6 | 17 | 2
CCC1CCCCN1S(=O)(=O)c1ccc(C(=O)Nc2nnc(C3=COCCO3)o2)cc1 (stereo not drawn) | -1 | -2 | -3 | 25 | 21 | 79*
COC(=O)c1ccc(CNC(=O)C2CCC(=O)N(C3CCCCCC3)C2)cc1 (stereo not drawn) | 2 | 2 | 1 | -6 | -6 | 0
Cc1nnsc1C(=O)N/N=C/c1ccccc1 | 4 | 7 | 0 | 7 | -20 | 10
O=C(CN(Cc1ccc(F)cc1)C(=O)CCC(=O)Nc1nccs1)NCc1ccc(F)cc1 | 0 | -12 | 0 | 3 | -5 | -3
O=C(Nc1nnc(-c2cccs2)o1)c1ccc(S(=O)(=O)N2CCOCC2)cc1 | -1 | -2 | -4 | 8 | 26 | 7
O=C(Nc1ccc(Cl)cn1)c1cc2c(s1)-c1ccccc1OC2 | 3 | 2 | 15* | -55 | 21 | 21
Cc1ccc([C@H]2C[C@@H](O)[C@H](n3cc(COC(=O)c4ccccc4)nn3)CN2CC2CCCCC2)cc1 | -1 | nt | nt | nt | nt | nt
CC(=C\c1ccccc1)/C=C1/SC(=S)N(CCC(=O)Nc2ccccn2)C1=O | nt | -1 | nt | 21 | 22 | 4
COCCCNC(=O)c1ccc2c3c(onc13)-c1ccccc1C2=O | 7 | 19 | 3 | -68 | 23 | 9
SMILES | MPTP block | Beta cell apopt | GRIN3A LBD mod | Mdm2 MdmX PPI | CSC inhib | SKKanGAS inh
Cc1ccc(C)c(S(=O)(=O)NCC(=O)Nc2ccc3c(c2)OCO3)c1 | 0 | -2 | -5 | 16 | -17 | 3
COc1ccc(-c2cc(C(F)(F)F)c3c(n2)sc2c(O)cc(=O)[nH]c23)c(OC)c1 | 6 | 5 | 6 | -7 | 52 | 55*
O=C(NCC1CCN(Cc2ccc(F)cc2)CC1)Nc1cc(F)ccc1F | 5 | 7 | 10* | 13 | -12 | 2
COc1ccc(CC(=O)Nc2ccc(OC)nc2)cc1 | -2 | 0 | -1 | -34 | 0 | 3
C=C1c2cccc(O)c2C(O)=C2C(=O)[C@]3(O)C(O)=C(C(N)=O)C(=O)[C@@H](N(C)C)[C@@H]3[C@@H](O)[C@H]12 | 5 | -2 | -6 | -12 | -15 | 106*
Nc1nnc(SCCOc2cccc(Br)c2)s1 | -1 | -4 | 13* | -18 | 15 | -16
c1ccc(-c2nnc(CN3CCCc4ccccc43)o2)cc1 | 0 | 0 | -2 | -16 | -3 | -8
O=C1C(=O)N(c2ccccn2)C(c2ccc(Br)cc2)/C1=C(/O)c1ccc(Br)cc1 (stereo not drawn) | 7 | 3 | -7 | -14 | 13 | 69*
CC(C)CC(c1nnnn1Cc1ccco1)N1CCN(c2cccc(Cl)c2)CC1 (stereo not drawn) | 1 | 19 | 0 | 30 | 110* | 14
COc1ccc(/C=C/c2c([N+](=O)[O-])c(=O)n(C)c(=O)n2C)cc1OC | 1 | -8 | 2 | 14 | -16 | -12
CC(C)c1cc(C(=O)NNC(=S)NC2CCCCC2)cs1 | 1 | 2 | 2 | 1 | -5 | -4
Cc1cc(C)nc(NS(=O)(=O)c2ccc(NC(=O)Nc3ccccc3)cc2)n1 | 1 | 1 | 19* | 0 | 3 | -8
O=C(N/N=C/c1ccc(Br)s1)Nc1ccccc1 | 1 | 1 | 20* | -2 | 2 | -2
O=C(N/N=C/c1c[nH]c2ccccc12)c1sc2ccccc2c1Cl | 0 | -5 | 35* | -37 | 47 | -4
C/C(=N\NC(=O)CSCc1ccc([N+](=O)[O-])cc1)c1cccc(Br)c1 | 0 | 4 | -10 | -3 | -4 | 19
CC[C@@H]1C(c2ccccc2)=NN(c2ccc(Br)cc2)[C@H]1C(=O)N1CCOC1=O | 0 | nt | 9 | 6 | nt | nt
CCC(C)n1ncn(-c2ccc(N3CCN(c4ccc(O)cc4)CC3)cc2)c1=O (stereo not drawn) | 1 | 3 | 2 | -6 | 104* | 1
Cc1ccc(S(=O)(=O)N2CCN(C(=O)COc3ccc(NC(=O)c4ccco4)cc3)CC2)cc1 | 0 | 11 | -2 | -2 | 94* | -4
COc1ccccc1C(=O)N/N=C/c1c[nH]c2ccccc12 | 0 | 1 | 14* | -16 | 0 | 0
O=C(Nc1ccc(Cc2ccncc2)cc1)c1ccc([N+](=O)[O-])o1 | 6 | ? | -1 | 42 | 18 | 1
Cc1nc2ccc(NC(=O)COc3ccccc3C)cc2s1 | -1 | -6 | 32* | -11 | -5 | 0
O=S(=O)(c1cccc(-c2n[nH]c(=S)n2-c2ccc(OC(F)(F)F)cc2)c1)N1CCOCC1 | 2 | 3 | 8 | -7 | 17 | nt
COc1ccc(S(=O)(=O)N2CCCC(C(=O)NCc3ccc4c(c3)OCO4)C2)cc1 (stereo not drawn) | 2 | 4 | -2 | 11 | -22 | 2
